Data as given in PubChem BioAssay.
The source made the active and inactive calls. How the calls were made is not given here.

These compounds were tested against Pantothenate synthetase (Mycobacterium tuberculosis (strain ATCC 25618 / H37Rv)) (UniProt P9WIL5) (assay: Recombinant Mtb pantothenate synthetase (PanC) inhibitors, coupled enzyme, confirmatory (AID 375;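 further: 0% = full reaction with vehicle and 100% = no enzyme background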)). Conditions: coupled enzyme assay; at 10 µM, stronger effect = higher value.
Sequence of Pantothenate synthetase (Mycobacterium tuberculosis (strain ATCC 25618 / H37Rv)) (P9WIL5 whole entry, looked up): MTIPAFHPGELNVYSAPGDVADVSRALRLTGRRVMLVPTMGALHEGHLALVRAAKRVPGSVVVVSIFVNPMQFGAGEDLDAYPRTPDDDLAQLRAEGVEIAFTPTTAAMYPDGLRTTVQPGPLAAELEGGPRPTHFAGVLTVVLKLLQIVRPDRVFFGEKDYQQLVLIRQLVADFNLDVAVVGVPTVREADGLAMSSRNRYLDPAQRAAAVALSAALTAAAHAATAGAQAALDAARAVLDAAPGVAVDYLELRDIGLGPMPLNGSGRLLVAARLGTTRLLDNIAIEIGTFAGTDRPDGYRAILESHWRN
With `COc1ccc2[nH]c(=O)c(CN(C(=O)c3cccnc3)c3ccccc3OC)cc2c1` the inhibition was 1% (inactive). With `COCCN(C(=O)CCC(=O)Nc1ccccn1)C(C(=O)NC1CCCC1)c1ccc(OC)cc1` (centres undefined) the inhibition was 0% (inactive). `Cc1cc(C)n(-c2cc(N3CCOCC3)ncn2)n1` was tested, and the inhibition was 1% (inactive). In the case of `CC(=O)Nc1nc(=S)ss1`, the inhibition is reported as 6% (inactive). With `CCOC(=O)c1cc2sc(C)cc2n1CC(=O)Nc1cccc(C)c1C` the inhibition was 0% (inactive). With `O=C(CNS(=O)(=O)c1ccccc1)NCc1ccccn1` the inhibition was 9% (inactive). With `COc1ccc(-c2nc(N)nc(C)c2Oc2ccccc2Br)c(O)c1` the inhibition was 0% (inactive). In the case of `Cc1ccc(-c2noc(CN3CCN(c4ccccc4F)CC3)n2)cc1`, the inhibition is reported as 0% (inactive). In the case of `Cc1c(C#N)c(N)c(C(=O)c2ccccc2)n1Cc1ccccc1`, the inhibition is reported as 0% (inactive). For `CC(C)NC(=O)c1ccc2c(c1)nnn2C`, the inhibition was 0% (inactive). In the case of `CC(C)OC(=O)CSc1nnnn1-c1ccc2c(c1)OCCO2`, the inhibition is reported as 2% (inactive). `COc1ccc(OC)c(C2CC(=O)NC(SC)=C2C#N)c1` (centres undefined) was tested, and the inhibition was 5% (inactive). With `Cc1cc(=O)[nH]c(SCC(=O)NCc2ccco2)n1` the inhibition was 0% (inactive). With `COc1cc(OC)nc(NC(=O)CSc2nc3ccccc3o2)n1` the inhibition was 11% (inactive). In the case of `Cn1c(-c2ccccc2)cnc1SCc1nc2ccccc2c(=O)[nH]1`, the inhibition is reported as 7% (inactive). With `C=CCn1c(SCC(=O)Nc2ccccc2OC)nnc1-c1ccccn1` the inhibition was 3% (inactive). `CCn1c(SCC(=O)Nc2nnc(C)s2)nnc1-c1ccncc1` was tested, and the inhibition was 1% (inactive). `CCN1CCN(C(=O)N[C@@H](C(=O)N[C@@H]2C(=O)N3[C@@H]2SC(C)(C)[C@@H]3C(=O)O)c2ccccc2)C(=O)C1=O` was tested, and the inhibition was 2% (inactive). For `COC(=O)c1cccc(NC(=O)CN2CCN(Cc3ccccc3)CC2)c1`, the inhibition was 2% (inactive). `CCCC(=O)Nc1nnc(CC(=O)OCC)s1` was tested, and the inhibition was 3% (inactive). With `Cc1nc2ccc(N3C(=O)CCC3=O)cc2[nH]1` the inhibition was 5% (inactive). For `Nc1nc(-c2ccc(Br)s2)c(Br)s1`, the inhibition was 2% (inactive). With `CN(Cc1nc(-c2ccncc2)no1)S(=O)(=O)c1ccc(Br)cc1` the inhibition was 2% (inactive). In the case of `C[C@H](CCC(=O)O)[C@H]1CC[C@H]2[C@@H]3C(=O)C[C@@H]4CC(=O)CC[C@]4(C)[C@H]3CC(=O)[C@]12C`, the inhibition is reported as 2% (inactive). In the case of `CS(=O)(=O)N1CCc2cc(C(=O)N3CCCCC3)ccc21`, the inhibition is reported as 2% (inactive). `CN(CC(=O)Nc1sccc1C#N)C1CCCCC1` was tested, and the inhibition was 0% (inactive). In the case of `Cc1nc2ccc(S(=O)(=O)NCC(=O)N3CCc4ccccc4C3)cc2s1`, the inhibition is reported as 2% (inactive). With `N#C[C@@H]1[C@@H]2C(=O)N(c3ccc4c(c3)OCCO4)C(=O)[C@@H]2C2c3ccccc3C=CN21` (some centres undefined) the inhibition was 2% (inactive). For `CC1/C(=N/O)C(CN(C)C)C2CC1C2(C)C` (centres undefined), the inhibition was 0% (inactive). In the case of `CCn1c2ccccc2c2cc(NC(=O)CSc3nnc(C4CC4)n3Cc3ccco3)ccc21`, the inhibition is reported as 1% (inactive). With `O=C(OCC(=O)c1ccccc1Br)c1ccccn1` the inhibition was 3% (inactive). `CCn1c(=O)cc(OCC(=O)NCCCN2CC(C)CC(C)C2)c2ccccc21` (centres undefined) was tested, and the inhibition was 3% (inactive). `O=C(NC1CCCCCC1)c1c(F)c(F)c(F)c(F)c1F` was tested, and the inhibition was 4% (inactive). `O=C(c1ccc(Br)o1)N(Cc1ccccc1)c1ccccn1` was tested, and the inhibition was 3% (inactive). `CC(C)NC(=O)CSc1nc2ccccc2n1-c1ccccc1` was tested, and the inhibition was 1% (inactive). In the case of `Cn1c(Cc2csc(N)n2)nnc1SCC(=O)NCc1ccccc1`, the inhibition is reported as 3% (inactive). For `Nc1ccc2[nH]ncc2c1`, the inhibition was 0% (inactive). With `O=C(NC1CCN(Cc2nnnn2CCc2ccccc2)CC1)c1ccccc1F` the inhibition was 3% (inactive). In the case of `CC(=O)c1ccc(NC(=O)C2CCN(S(=O)(=O)c3cccc4cccnc34)CC2)cc1`, the inhibition is reported as 4% (inactive).
